The nature of test [1]: qHTS assay to identify small molecule agonists of the vitamin D receptor (VDR) signaling pathway - cell viability counter screen (AID 743224). Also: series mostly up to about 63 µM; % is scaled to controls: 0 for no effect and ±100 for the full control effect; nearly all actives have a fitted effect of over 50% in size. Summed up:
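Here cell health was gauged by luminescent ATP detection (CellTiter-Glo, 30 min RT) in VDR-bla cells that had been incubated with test compounds for 16 h at 37C and 5% CO2.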
(In qHTS, concentration-response curves come from the screen itself.)

Test [2] can be described thus: qHTS assay to identify small molecule antagonists of the vitamin D receptor (VDR) signaling pathway - cell viability counter screen (AID 743225). Also: % is scaled to controls: 0 for no effect and ±100 for the full control effect; nearly all actives have a fitted effect of over 50% in size. Summed up: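 Luminescent cell viability (CellTiter-Glo) in VDR-bla HEK 293T cells after 16 h compound exposure at 37C in the presence of 3 nM final 1-alpha,25-dihydroxy vitamin D3.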
A short description of test [3]: qHTS assay to identify small molecule agonists of the NFkB signaling pathway (AID 1159509; active = well fitted curve in the direction sought with a large enough effect in the signal ratio in the repeat runs, not every such curve was filed as active; the % refers to the signal ratio; also: series mostly up to about 61 µM; % is scaled to controls: 0 for no effect and ±100 for the full control effect). Summed up:
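NFkB-bla ME-180 cells with a beta-lactamase reporter under an NF-kB response element were plated overnight, treated with compounds in DMSO for 5 hr at 37 C, then loaded with FRET substrate for 1.5 hr at room temperature.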

The nature of test [4]: qHTS assay to identify small molecule agonists of the NFkB signaling pathway - cell viability counter screen (AID 1159515; calls by dose curve; also: series mostly up to about 61 µM; % is scaled to controls: 0 for no effect and ±100 for the full control effect; nearly all actives have a fitted effect of over 55% in size). Summed up: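 5 hr compound treatment of NFkB-bla ME-180 cells (2,000/well, seeded overnight beforehand), followed by reporter substrate for 1.5 hr. CellTiter-Glo added afterward; luminescence after 30 min RT.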
A short description of test [5]: qHTS assay to identify small molecule agonists of the endoplasmic reticulum stress response signaling pathway (AID 1159516; active = well fitted activation curve with a large enough effect in the signal ratio in the repeat runs, not every such curve was filed as active; the % refers to the signal ratio; also: % is scaled to controls: 0 for no effect and ±100 for the full control effect). Summed up: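 Reporter HeLa cells (ESRE-beta-lactamase) underwent 5 hr compound incubation at 37 C and 5% CO2 in quantitative HTS format. Detection followed 2 hr of FRET substrate loading at room temperature.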
Test [6] in a line: qHTS assay to identify small molecule antagonists of the retinoid-related orphan receptor gamma (ROR-gamma) signaling pathway - cell viability counter screen (AID 1159520). Also: % is scaled to controls: 0 for no effect and ±100 for the full control effect; nearly all actives have a fitted effect of over 50% in size. Summed up: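 Tet-on ROR gamma CHO cells were given compounds for 2 hr, then doxycycline hyclate at 1 uM final, and incubated 16 hr at 37 C. Viability was measured as ATP content by CellTiter-Glo luminescence.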

Test [7] has as its target Nuclear receptor ROR-gamma (Homo sapiens) (UniProt P51449). In words: qHTS assay to identify small molecule antagonists of the retinoid-related orphan receptor gamma (ROR-gamma) signaling pathway (AID 1159521;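 also: CHO cells with doxycycline inducible ROR-gamma driving an RORE luciferase reporter; top concentration of the series differs between compounds; % is scaled to controls: 0 for no effect and ±100 for the full control effect; nearly all actives have a fitted effect of over 50% in size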). Summed up:
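CHO cells expressing RORγ under a TET-on promoter, luciferase under RORE control. Dox 1 uM final, 16 h; compounds added 2 h prior. Luminescence decrease measured.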

Test [8] in a line: qHTS assay to identify small molecule agonists of the AP-1 signaling pathway - cell viability counter screen (AID 1159525; calls by dose curve; also: nearly all actives have a fitted effect of over 55% in size). Summed up:
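AP-1-bla ME-180 cells in Opti-MEM with 0.5% dialyzed FBS, compound exposure 5 h at 37 C in 15-point titration. Viability read in the same wells as ATP content by CellTiter-Glo luminescence, normalised to tetra-n-octylammonium bromide and DMSO controls.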

Test [9] is described as follows: qHTS assay to identify small molecule agonists of the AP-1 signaling pathway (AID 1159526; calls by dose curve; also: % is scaled to controls: 0 for no effect and ±100 for the full control effect).
Test [10] has as its target Retinoic acid receptor RXR-alpha (Homo sapiens) (UniProt P19793). In words: qHTS assay to identify small molecule agonists of the RXR signaling pathway (AID 1159527; calls by dose curve; also: % is scaled to controls: 0 for no effect and ±100 for the full control effect; nearly all actives have a fitted effect of over 35% in size). Summed up: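 Beta-lactamase reporter assay, agonist format. Engineered HEK 293T line, charcoal-stripped FBS at 2%, overnight (16 hr) exposure, fluorescence at 460 and 530 nm after 405 nm excitation.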
The nature of test [11]: qHTS assay to identify small molecule agonists of the RXR signaling pathway - cell viability counter screen (AID 1159529). Summed up: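 Same-well viability check after the LiveBLAzer FRET read: CellTiter-Glo added, luminescence measured after 30 min at room temperature. Reporter HEK 293T cells had been treated with compounds for 16 hr following a 5 hr preincubation.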
Test [12] is described as follows: qHTS assay to identify small molecule antagonists of the retinoid acid receptor (RAR) signaling pathway - cell viability counter screen (AID 1159551). Also: % is scaled to controls: 0 for no effect and ±100 for the full control effect; nearly all actives have a fitted effect of over 35% in size. Summed up: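 Seed C3RL4 cells; next day add compound, then retinol to 1 uM final; incubate 6 h at 37 C; add CellTiter-Glo; read luminescence after 30 min at RT.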
A short description of test [13]: qHTS assay to identify small molecule antagonists of the retinoic acid receptor (RAR) signaling pathway (AID 1159552). Summed up: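 Readout: luciferase luminescence, 30 min post-reagent at RT. Setup: C3RL4 RARE reporter cells, compounds plus retinol 1 uM final, 6 hr incubation at 37 C and 5% CO2.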
Test [14] is described as follows: qHTS assay to identify small molecule agonists of the retinoic acid receptor (RAR) signaling pathway (AID 1159553). Also: potency is read from the fitted curve at half-maximal effect. As to activation: % is scaled to controls: 0 for no effect and ±100 for the full control effect. Summed up:
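Activation of retinol signaling was monitored via a RARE luciferase reporter in C3RL4 cells. After 6 hr compound treatment at 37 C, detection reagent was added for 30 min at room temperature before luminescence reading.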

Experimental findings from PubChem BioAssay (Tox21) are described below.

Inconclusive results are not listed. Values without a mark were called inactive. Active and inactive are the calls of the source. Unless noted, calls follow the shape of the dose curve; as a rule, active = well fitted curve in the direction sought with a large enough effect in the repeat runs; inconclusive = weak or mixed curves; inactive = no such curve, though single readings can be large; an effect the other way counts as inactive or inconclusive.

Sequence of Retinoic acid receptor RXR-alpha (Homo sapiens) (P19793 whole entry, looked up): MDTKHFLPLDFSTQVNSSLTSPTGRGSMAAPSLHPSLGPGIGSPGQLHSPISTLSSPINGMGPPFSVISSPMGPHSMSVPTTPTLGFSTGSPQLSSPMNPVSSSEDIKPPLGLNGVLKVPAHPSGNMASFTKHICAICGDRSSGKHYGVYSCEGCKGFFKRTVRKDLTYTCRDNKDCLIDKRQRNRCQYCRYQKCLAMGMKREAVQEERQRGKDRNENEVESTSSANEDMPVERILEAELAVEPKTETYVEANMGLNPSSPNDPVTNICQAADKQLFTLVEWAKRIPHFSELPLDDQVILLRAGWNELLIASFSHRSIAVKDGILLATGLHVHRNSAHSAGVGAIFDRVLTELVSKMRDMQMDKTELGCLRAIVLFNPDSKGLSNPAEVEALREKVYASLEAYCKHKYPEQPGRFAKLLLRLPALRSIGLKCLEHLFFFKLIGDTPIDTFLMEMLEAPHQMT

As to `O=C(c1ccccc1)c1ccc(O)cc1`, the Potency entry in test [1], in test [2], in [4], in test [5], in test [6] and in [7] was “inactive” throughout. Also, the Potency entry in test [8], in [10], in test [11], in test [12] and in test [13] was “inactive” each time. Besides, the compound was classed as inactive in [3] and in test [9].

As to `CCc1ccc(C)cc1`, the Potency entry in test [2], in test [4], in test [5], in [6], in [7] and in [8] was “inactive” each time. Besides, the Potency result in [10], in test [11], in test [12], in [13] and in test [14] was “inactive” throughout. Moreover, the outcome in test [3] and in test [9] was inactive.

For `CCC(Cl)CC(Cl)C(Cl)C(Cl)C(Cl)C(C)Cl` (stereo not given), the activity change, negative = cytotoxicity in test [1] was -2.44% [at 13.2 µM]; in test [11] it was -9.76% [at 15.8 µM]; in test [12], 0.117% [at 19 µM]. Besides, the viability change, negative = cytotoxic in [2] is 6.69% [at 15.1 µM]; in [8], -14.2% [at 15.8 µM]. Moreover, the activation in test [3] was -0.489% [at 15.1 µM]; in test [5], -4.87% [at 15.1 µM]; in test [9], 9.95% [at 15.8 µM]; in [10] it was -0.0074% [at 15.8 µM]. Besides, in [4], the activity, negative = cytotoxic is 0.94% [at 15.1 µM]. The activity, negative = cytotoxicity in test [6] is 0.516% [at 19 µM]. In addition, the activity change, negative = inhibition in test [7] is 79.2% [at 19 µM]. Further, in test [13], the activity, negative = inhibition was 84.9% [at 19 µM]. Further, the Potency in test [14] is 133 nM (active).

Regarding `CCCCCCC(O)CCOC(C)=O` (stereo not given), the Potency result in [1], in [2], in test [4], in [5], in [6] and in test [7] was “inactive” throughout. The Potency result in test [8], in test [10], in test [11] and in test [12] was “inactive” throughout. Further, the result in test [3] and in test [9] was inactive.

As to `Cc1c[nH]c2ccccc12`, the Potency entry in test [1], in [2], in test [4], in test [5], in [6] and in [7] was “inactive” each time. For the same compound, the Potency entry in test [8], in test [10], in test [11], in test [12] and in [14] was “inactive” throughout. The call in [3] and in [9] was inactive.

`O=c1[nH]c2cc(C(F)(F)F)c(N3CCOCC3)cc2n(CP(=O)(O)O)c1=O`: the Potency entry in [1], in [2], in test [4], in test [5], in test [6] and in [7] was “inactive” throughout. In addition, the Potency entry in test [8], in test [10], in [11], in test [12], in test [13] and in test [14] was “inactive” each time. The compound was classed as inactive in [3] and in [9].

As for `Nc1ccn([C@H]2CS[C@@H](CO)O2)c(=O)n1`, the call in test [3] and in [9] was inactive. For the same compound, the Potency entry in test [4], in test [5], in [6], in test [7], in [8] and in test [10] was “inactive” each time. Also, the Potency result in [11], in test [12], in test [13] and in test [14] was “inactive” throughout.

On to `C/C(C=O)=C\c1ccccc1`, for which the Potency entry in [1], in [2], in test [4], in [5], in test [6] and in test [7] was “inactive” throughout. Moreover, the Potency result in test [8], in [10], in [11], in [12] and in test [14] was “inactive” in each case. Besides, the call in test [3] and in test [9] was inactive.

Turning to `O=C(NC(Cc1cc(=O)[nH]c2ccccc12)C(=O)O)c1ccc(Cl)cc1` (stereo not given), the Potency entry in test [1], in [2], in test [4], in test [5], in test [6] and in test [7] was “inactive” in each case. The Potency result in [8], in test [10], in test [11], in [12], in [13] and in test [14] was “inactive” in each case. For the same compound, the result in test [3] and in test [9] was inactive.

In the case of `CCN(CC)CCOC(=O)C(c1ccccc1)c1ccccc1`, the Potency entry in test [2], in test [4], in test [5], in [6], in test [7] and in test [8] was “inactive” each time. In addition, the Potency entry in test [10], in test [11], in test [12] and in test [13] was “inactive” in each case. Also, the outcome in test [3] and in test [9] was inactive.
